# In all, about 69,000 compounds went through this assay and about 1,000 (1.4%) showed an effect of 50% or more. The entries come from a sample that favours strong results as a whole.
# Tested on: Leishmania donovani
# Experiment: Leishmania intramacrophage assay
# Format: functional, organism-based
# Set-up: scale not given: in the data most compounds retested in dose-response had high values
compound,measurement,setting,value
CO[C@H]1CCN(Cc2ccoc2)C[C@@H]1Cc1ccccc1.O=C(O)C(F)(F)F,Percent Effect,"30.3 µM, […]",25.61%
COc1c(C)cnc(CSc2nnc(NC3CC3)s2)c1C,Percent Effect,"30.3 µM, […]",13.54%
O=C(NCC(=O)N1CCCC(c2ccccc2)CC1)c1ccoc1 (stereo unspecified),Percent Effect,30 µM,24.45%
O=C([C@H]1CCCO1)N1CCc2ncc(CN3CCOCC3)n2CC1,Percent Effect,"30.3 µM, […]",32.4%
Cc1cnn(CC(C)NCc2ccc(OCC(N)=O)cc2)c1 (stereo unspecified),Percent Effect,30 µM,8.68%
Cc1c(CN2CC[C@@H](N3CCC(O)CC3)[C@H](O)C2)[nH]c2ccc(F)cc12,Percent Effect,"30.3 µM, […]",26.65%
Cc1ccc2[nH]c(CN3CC[C@@H](N4CCN(C)CC4)[C@H](O)C3)c(C)c2c1,Percent Effect,"30.3 µM, […]",23.41%
Cc1c(CN2CC[C@@H](N3CCC(O)CC3)[C@H](O)C2)[nH]c2ccc(Cl)cc12,Percent Effect,"30.3 µM, […]",82.7%
O=C(c1ccc(S(=O)(=O)NCc2ccon2)cc1)N1CCOCC1,Percent Effect,"30.3 µM, […]",0.2735%
Cc1nc[nH]c1-c1c(-c2ccccc2)ncn1C1CCNC1 (stereo unspecified),Percent Effect,"30.3 µM, […]",-1.128%
CCOc1ccc(-c2c(-c3ccccc3)ncn2C2CCNC2)cn1 (stereo unspecified),Percent Effect,"30.3 µM, […]",76.3%
Oc1ccc(-c2c(-c3ccccc3)ncn2C2CCNC2)cc1 (stereo unspecified),Percent Effect,"30.3 µM, […]",-26.99%
Cc1nc(C)n(CC2CCCN(c3ncnc4ccsc34)C2)n1 (stereo unspecified),Percent Effect,"30 µM, 30.03 µM",35.24%
CCc1nc(CN2CCCN(c3ncnc4ccccc34)CC2)no1,Percent Effect,"30 µM, 30.03 µM",55.68%
Cc1nc(C)n(CC2CCCN(c3ncnc4sccc34)C2)n1 (stereo unspecified),Percent Effect,"30 µM, 30.03 µM",-10.34%
CCc1nc(CN2CCCN(c3ncnc4ccsc34)CC2)no1,Percent Effect,"30.3 µM, […]",27.83%
Cc1nc(C)n(CC2CCCN(c3ncnc4c3CCC4)C2)n1 (stereo unspecified),Percent Effect,"30 µM, 30.03 µM",28.07%
Cc1nc(C)n(CC2CCCN(c3ncnc4[nH]ccc34)C2)n1 (stereo unspecified),Percent Effect,"30 µM, 30.03 µM",52.77%
Cc1nc(CN2CCN(c3ncnc4ccccc34)CC2)no1,Percent Effect,"30.3 µM, […]",19.7%
Cc1nc(C)n(CC2CCCN(c3ncnc4ccccc34)C2)n1 (stereo unspecified),Percent Effect,30 µM,54.57%
Cc1nc(C)n(CC2CN(c3ncnc4[nH]ccc34)CCO2)n1 (stereo unspecified),Percent Effect,"30 µM, 30.03 µM",-5.028%
COCC1CN(C(=O)COc2ccccc2C)Cc2ncn(C)c21.O=C(O)C(F)(F)F (stereo unspecified),Percent Effect,"30.3 µM, […]",12.02%
Cc1ccc(CN2CCn3c(COc4cccnc4)cnc3C2C)o1.O=C(O)C(F)(F)F.O=C(O)C(F)(F)F (stereo unspecified),Percent Effect,"30.3 µM, […]",-4.64%
CCCn1cc(C(=O)N[C@H]2CC[C@H](n3cnnc3)CC2)c(C)n1,Percent Effect,"30.3 µM, […]",11.19%
O=C(O)C(F)(F)F.O=S(=O)(c1cccs1)N1CC[C@H]2[C@H]1CCN2c1ncccn1,Percent Effect,"30.3 µM, […]",-1.813%
Cc1ccc(CN2C[C@@H]3CN(CC4CCOCC4)CCO[C@@H]3C2)s1.O=C(O)C(F)(F)F.O=C(O)C(F)(F)F,Percent Effect,"30.3 µM, […]",24.65%
Cc1csc(CN2C[C@@H]3CN(S(C)(=O)=O)CCO[C@@H]3C2)n1,Percent Effect,"30.3 µM, […]",20.2%
Cc1csc(CN2C[C@@H]3CN(CC4CCOCC4)CCO[C@@H]3C2)n1,Percent Effect,"30.3 µM, […]",53.9%
Cc1nc(C(=O)N2CCCC2c2cncc(CN3CCCC3)n2)co1 (stereo unspecified),Percent Effect,"30.3 µM, […]",16.43%
COc1ccc(CC(=O)N2CCCC(n3nc(C)cc3C)C2)cc1F (stereo unspecified),Percent Effect,30 µM,18.37%
Cc1[nH]/c(=N\C(=O)c2csc(NC3CCCC3)n2)sc1C,Percent Effect,"30.3 µM, […]",100.1%
CCN(CC)C(=O)CCCNC(=O)c1csc(NC2CC2)n1,Percent Effect,"30.3 µM, […]",-2.373%
CC(C)CNc1nc(C(=O)/N=c2\[nH]nc(C(C)(C)C)s2)cs1,Percent Effect,"30 µM, 30.03 µM",-9.293%
Cc1[nH]/c(=N\C(=O)c2csc(NCC(C)C)n2)sc1C,Percent Effect,"30 µM, 30.03 µM",87.72%
Cc1[nH]/c(=N\C(=O)c2csc(NC3CC3)n2)sc1C,Percent Effect,"30 µM, 30.03 µM",70.25%
CC(C)(C)[S+]([O-])CCNC(=O)c1csc(NC2CC2)n1 (stereo unspecified),Percent Effect,"30.3 µM, […]",-31.46%
Cc1cs/c(=N/C(=O)c2csc(NCC(C)C)n2)[nH]1,Percent Effect,"30.3 µM, […]",8.971%
CN1CCN(C(=O)CCc2cc(Br)cs2)CC1,Percent Effect,"30.3 µM, […]",1.944%
O=C(Cc1ccsc1)N1CCN(CC2CC2)c2ncccc2C1.O=C(O)C(F)(F)F,Percent Effect,"30.3 µM, […]",13.41%
CC(C)c1cc(C(F)(F)F)n2nc(C3CCN(S(C)(=O)=O)C3)cc2n1 (stereo unspecified),Percent Effect,"30.3 µM, […]",14.63%
COc1ccc2[nH]cc(C(=O)N3C[C@@H](O)[C@H](N4CCOCC4)C3)c2c1,Percent Effect,"30.3 µM, […]",10.77%
COc1ccccc1OCc1cc(C(=O)N2CCOCC2CO)n[nH]1 (stereo unspecified),Percent Effect,"30.3 µM, […]",28.86%
CCc1ccc(CN(Cc2ccccc2)CC(C)CO)nc1 (stereo unspecified),Percent Effect,"30.3 µM, […]",7.862%
COCCN1CCN(C(C)c2nc(C3CC3)no2)CC1 (stereo unspecified),Percent Effect,30 µM,-7.952%
CC(C)OCCN1CCN(C(C)c2nc(C3CC3)no2)CC1 (stereo unspecified),Percent Effect,30 µM,6.668%
CC(c1nc(C2CC2)no1)N1CCN(CCS(C)(=O)=O)CC1 (stereo unspecified),Percent Effect,"30.3 µM, […]",50.3%
Clc1snnc1CN1CCN(c2nccs2)CC1,Percent Effect,"30.3 µM, […]",-11.24%
COc1ccccc1CC(C)CC(=O)O (stereo unspecified),Percent Effect,"30.3 µM, […]",41.22%
COc1ccccc1CC(=O)NS(C)(=O)=O,Percent Effect,"30 µM, 30.03 µM",11.96%
COc1ccccc1CC(C)CC(=O)NC(C)C (stereo unspecified),Percent Effect,"30.3 µM, […]",59.88%
COc1ccccc1CC(C)CC(=O)N(C)Cc1cc(C)on1 (stereo unspecified),Percent Effect,"30.3 µM, […]",6.655%
COc1ccccc1CC(C)CC(=O)NS(=O)(=O)C(C)C (stereo unspecified),Percent Effect,"30.3 µM, […]",63.27%
CCC(CC(=O)NS(=O)(=O)C(C)C)c1ccccc1 (stereo unspecified),Percent Effect,"30.3 µM, […]",-1.743%
Cc1cc(NC(=O)NCC(c2ccccc2)N2CCOCC2)n(C)n1 (stereo unspecified),Percent Effect,30 µM,18.5%
C1CC(CN2CCO[C@H]3[C@H](OCC4CC4)CC[C@@H]32)CCO1.O=C(O)C(F)(F)F,Percent Effect,"30 µM, 30.03 µM",5.211%
Cc1ccc(NC(=O)CC2Cn3ncnc3NC2=O)cc1C (stereo unspecified),Percent Effect,"30.3 µM, […]",22.77%
CN1CCOCC12CCN(c1ccc(C#N)cc1)CC2.O=C(O)C(F)(F)F,Percent Effect,"30.3 µM, […]",14.66%
COc1ccc(C2CCCN2C(=O)c2csc(NC(C)=O)n2)cc1 (stereo unspecified),Percent Effect,"30 µM, 30.03 µM",22.16%
Cc1cc(C(=O)NCCc2nc3c(s2)CCCC3)n(C)n1,Percent Effect,"30.3 µM, […]",29.87%
O=C1CCc2cc(-c3csc(CCN4CCOC4=O)n3)c(F)cc2N1,Percent Effect,"30.3 µM, […]",-11.05%
CC(C)c1nc(C2CCCN(C(=O)c3ccc4c(c3)COC4)C2)no1 (stereo unspecified),Percent Effect,30 µM,33.04%
CC(C)C(=O)N1CCC12CCCN(C(=O)c1ccccc1)C2 (stereo unspecified),Percent Effect,"30.3 µM, […]",9.102%
Cc1occc1CNC(=O)C1(C)CCCN1C(=O)c1ccccc1 (stereo unspecified),Percent Effect,"30.3 µM, […]",-78.28%
Cc1occc1CNC(=O)C1(C)CCCN(C(=O)c2ccccc2)C1 (stereo unspecified),Percent Effect,"30.3 µM, […]",52.94%
Cc1cc(CNS(=O)(=O)CCCC#N)ccc1N(C)C,Percent Effect,"30.3 µM, […]",31.94%
CCOc1ncnc2c1CCN(Cc1csc(C)n1)CC2.O=C(O)C(F)(F)F,Percent Effect,"30.3 µM, […]",25.55%
CCOc1cc2c(cc1CNC(Cc1cccs1)c1nccs1)OCO2.Cl (stereo unspecified),Percent Effect,"30.3 µM, […]",32.16%
Cc1nccc(-c2ccccc2)c1C(=O)N1CCC2(CCCO2)CC1,Percent Effect,"30.3 µM, […]",-0.7591%
Cc1[nH]c(-c2ccccc2)nc1C(=O)N1CCC(O)(CO)CC1,Percent Effect,"30.3 µM, […]",20.13%
Cc1[nH]c(-c2ccccc2)nc1C(=O)N1CCC2(CCCO2)CC1,Percent Effect,"30.3 µM, […]",62.09%
CS(=O)(=O)Cc1cccc(C(=O)N2CCCC(n3cccn3)C2)c1 (stereo unspecified),Percent Effect,"30 µM, 30.03 µM",-5.751%
CCc1ccc(C(=O)N2CCC(c3nncn3CC)CC2)o1,Percent Effect,"30.3 µM, […]",-10.9%
COc1cc(CNC(=O)c2csc(Br)c2)ccn1,Percent Effect,"30.3 µM, […]",18.58%
Cc1ccc(-c2cc(CN(CC(N)=O)CC(C)C)on2)cc1,Percent Effect,"30.3 µM, […]",57.13%
Cc1cc(CN(CC(N)=O)CC(C)C)on1,Percent Effect,"30.3 µM, […]",34.94%
Cc1cc(CN(CC(N)=O)CC(C)C)no1,Percent Effect,"30.3 µM, […]",34.93%
CN(C)C(=O)CO[C@H]1CN(Cc2ccc3c(c2)OCO3)[C@@H]2COC[C@H]12.O=C(O)C(F)(F)F,Percent Effect,"30.3 µM, […]",10.2%
O=C(O)Cc1cccc(-n2ccnc2-c2ccc(Cl)s2)c1,Percent Effect,"30.3 µM, […]",-13.71%
CC(NC(=O)NCCCO)c1ccc2c(c1)NC(=O)CO2 (stereo unspecified),Percent Effect,30 µM,9.165%
CC(NC(=O)C1CCCC1)c1nncn1C(C)C (stereo unspecified),Percent Effect,"30.3 µM, […]",53.36%
CC(NC(=O)C1CCN(C(=O)C2CC2)CC1)c1nncn1C(C)C (stereo unspecified),Percent Effect,"30.3 µM, […]",27.99%
CC(NC(=O)C1CCN(C(C)C)CC1)c1nncn1C1CCCC1 (stereo unspecified),Percent Effect,"30.3 µM, […]",38.57%
Cc1ccc(CN2CCOC3(CCCN(c4cccc(F)c4)C3)C2)o1.O=C(O)C(F)(F)F.O=C(O)C(F)(F)F (stereo unspecified),Percent Effect,"30.3 µM, […]",23.02%
O=C(NCCCOC1CCCCC1)C1NCCc2[nH]cnc21 (stereo unspecified),Percent Effect,"30.3 µM, […]",6.477%
COC(=O)NCC(=O)N1CCC(c2cc3ccccc3[nH]2)CC1,Percent Effect,"30.3 µM, […]",11.64%
N#CCCCS(=O)(=O)NC1(c2cccc(Cl)c2)CC1,Percent Effect,"30.3 µM, […]",17.77%
CCS(=O)(=O)N1CCc2ccc(NC(=O)Nc3cccc(SC)c3)cc21,Percent Effect,"30 µM, 30.03 µM",59.71%
CCS(=O)(=O)N1CCc2ccc(NC(=O)Nc3cccc(F)c3)cc21,Percent Effect,"30.3 µM, […]",17.8%
CCS(=O)(=O)N1CCc2ccc(NC(=O)Nc3ccccc3)cc21,Percent Effect,"30.3 µM, […]",14.09%
CC(=O)N(Cc1ncc(C(C)C)o1)C1CCN(Cc2cc(C)no2)C1 (stereo unspecified),Percent Effect,30 µM,25.52%
O=C1CN(C(=O)C2CN(c3ccccc3)CCO2)CCN1 (stereo unspecified),Percent Effect,"30.3 µM, […]",40.28%
CC(C)n1c(=O)c2ccccc2n(CCCN(C)C)c1=O.Cl,Percent Effect,"30.3 µM, […]",-9.627%
CC(C)n1c(=O)c2ccccc2n(CCN(C)C)c1=O.Cl,Percent Effect,"30.3 µM, […]",50.24%
O=C(NCCN1CCCCCC1)c1n[nH]c(=O)c2ccccc12,Percent Effect,"30.3 µM, […]",-32.33%
O=C(NCCCN1CCCCC1)c1n[nH]c(=O)c2ccccc12,Percent Effect,"30.3 µM, […]",20.29%
CC(C)n1c(=O)c2ccccc2n(CCN2CCCCC2)c1=O,Percent Effect,"30.3 µM, […]",52.87%
CN(C)CCn1c(=O)n(C)c(=O)c2ccccc21.Cl,Percent Effect,"30.3 µM, […]",-33.87%
CCOCCn1nnc(C2(NC(=O)c3ccccc3)CCCC2)n1,Percent Effect,"30 µM, 30.03 µM",1.124%
CN(Cc1ccoc1)C(=O)C1(Oc2ccc(Cl)cc2)CCNCC1,Percent Effect,"30.3 µM, […]",-16.66%
CN(Cc1ccncn1)C(=O)C1(Oc2ccc(Cl)cc2)CCNCC1,Percent Effect,"30.3 µM, […]",12.34%
Cc1ccc(OC2(C(=O)N(C)Cc3ccoc3)CCNCC2)cc1,Percent Effect,"30.3 µM, […]",83.11%

# Source: ChEMBL document CHEMBL3988442, “University of Dundee, Small-Polar-MMV Screening Library” (2021)
